Screens from PubChem.
Shown is part of a subset that was picked to be rich in hits.
HePTP inhibitor – human HePTP phosphatase inhibition. P35236. recombinant HePTP phosphatase activity, OD absorbance. inhibition, % at 20 µM. hit rate 0.64% among 110,000; in the data active = inhibition above about 50%;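 also: plate controls were vehicle for no effect and reference inhibitor for full effect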
D1 allo mod – allosteric modulators of human D1 dopamine receptor | P21728 | HEK293 D1, CRE-luciferase, dopamine EC30 potentiation; actives deviate in either direction | hit rate 5.9% among 58,000 | B-score at 10 µM;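 active = luminescence count or its row- and column-corrected plate score outside the 99.7% band of the plate's sample wells, on either side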
DAT uptake mod – human DAT dopamine uptake with cocaine, either direction; Q01959; AID 449768; B-score at 10 µM; hit rate 1.3% among 110,000; LLC-PK1 hDAT cells, [14C]-dopamine uptake with cocaine IC80; actives deviate in either direction;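 active = Z score or B-score, a plate-position-corrected score, falls beyond the plate's 99.7% confidence bounds, in either direction; inactive = both scores lie inside the 99.7% bounds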;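 also: scored against the spread of the other compound wells on the same plate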
PLAP activator – activates human placental alkaline phosphatase; P05187; purified PLAP enzyme, luminescent substrate read-out; hits give high values; activation fold at 20 µM; hit rate 1.2% among 96,000; AID 696; in the data active = activation fold above about 2
Target sequence (P05187 whole entry, looked up): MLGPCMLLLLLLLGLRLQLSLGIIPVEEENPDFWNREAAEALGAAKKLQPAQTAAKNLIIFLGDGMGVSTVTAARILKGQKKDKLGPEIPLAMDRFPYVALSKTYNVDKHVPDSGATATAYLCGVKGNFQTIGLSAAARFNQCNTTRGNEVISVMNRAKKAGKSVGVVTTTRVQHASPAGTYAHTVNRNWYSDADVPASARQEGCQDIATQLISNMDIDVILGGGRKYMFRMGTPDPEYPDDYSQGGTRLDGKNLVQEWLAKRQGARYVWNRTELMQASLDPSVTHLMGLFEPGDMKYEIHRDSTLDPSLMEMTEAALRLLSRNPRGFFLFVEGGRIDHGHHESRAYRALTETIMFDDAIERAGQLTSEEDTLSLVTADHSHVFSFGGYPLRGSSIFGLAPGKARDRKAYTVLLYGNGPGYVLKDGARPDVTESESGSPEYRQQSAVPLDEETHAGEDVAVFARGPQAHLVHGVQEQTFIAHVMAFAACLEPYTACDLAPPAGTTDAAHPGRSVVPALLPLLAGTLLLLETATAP
TNAP act mid DEA – activators of human TNAP at intermediate phosphate acceptor | purified TNAP, CDP-star luminescence, 100 mM DEA, 30 min; hits give high values; scale: 0 levamisole-inhibited, 1 vehicle-only enzyme | activation factor at 20 µM | 64,000 tested, under 10 active;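 active = activation factor of at least 2 at 20 µM, relative to controls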
Calb biofilm kill – kills Candida albicans biofilms; C. albicans biofilm + clotrimazole, Alamar Blue; inhibition, % at 6 µM; hit rate 0.14% among 85,000;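 active = inhibition above 20%; inactive = inhibition below 20%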;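 also: preformed 24 hr biofilms exposed to compound for 48 hr; 0% = biofilm without compound and 100% = blank killed by clotrimazole plus chlorhexidine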
D1 PAM confirm – D1 receptor (human) allosteric modulation, confirmed. HEK293 D1 CRE-luciferase, dopamine EC30 potentiation; hits give high values. luminescence at 10 µM. hit rate 88% among 2,200. shares compounds with D1 allo mod;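 active = luminescence in either of two replicates above the same-plate mean plus 3 SD of the low-dose dopamine control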
D1 ag no DA – D1 (human) signaling in absence of dopamine; shares compounds with D1 allo mod; HEK293 D1 CRE-luciferase, luminescence, no dopamine; hits give high values; luminescence at 10 µM; hit rate 0.8% among 1,900; AID 646; in the data active = luminescence above about 3900
Isoprot counter – counter-screen for D1 modulators: isoproterenol response in HEK293 cells; shares compounds with D1 allo mod; luminescence at 10 µM; hit rate 63% among 2,200; AID 647; HEK293 D1 CRE-luciferase, isoproterenol EC30 counter-screen; hits give high values;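 active = luminescence in either replicate above plate mean of wells with a partly effective reference agonist dose plus 3 SD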;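 also: isoproterenol raises cAMP through native beta-adrenoceptor Gs so signal bypasses D1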
An asterisk follows results filed as active; · = no result shown.

SMILES	HePTP inhibitor	D1 allo mod	DAT uptake mod	PLAP activator	TNAP act mid DEA	Calb biofilm kill	D1 PAM confirm	D1 ag no DA	Isoprot counter
CCCn1c(N2CCN(CC(=O)c3c(C)n(C)c4ccccc34)CC2)nc2c1c(=O)[nH]c(=O)n2C	8	4.4*	2.8*	1.5	0.9	0	12284*	1832	5848*
CCSc1nncn1/N=C/c1ccc(OC)c(OC)c1	-5	8.3*	0.75	1.1	0.9	7	15592*	1796	7020*
CSC1=NC(NCCCO)c2c(sc3c2CC(C)(C)OC3)N1 (stereo not drawn)	1	3.9*	0.41	1.2	1	3	11400*	1504	2884
O=S(=O)(/N=C(/Nc1cc(N2CCOCC2)ncn1)c1ccccc1)c1ccccc1	8	0.5	-0.3	0.9	0.9	9	·	·	·
Cc1nc2c3ccccc3n(CC#N)c(=O)n2n1	-3	4.7*	-1.3	1	0.9	12	8580*	·	3036*
OCCN(CCO)c1nc(N2CCCCC2)c2nc(N(CCO)CCO)nc(N3CCCCC3)c2n1	-6	11*	·	·	1.4	16	11976*	1696	5708*
COc1ccc(N(CC(=O)NC2CCCC2)C(=O)Cn2nnc(-c3ccc(C)cc3)n2)cc1OC	8	·	0.25	0.9	0.9	0	·	·	·
CCCCn1c(=NC(=O)c2cccnc2)c(C(=O)OCC)cc2c(=O)n3ccccc3nc21	10	7*	0.7	1	0.9	2	11452*	1452	2068
C=CCN1C(=O)/C(=C\c2ccc(OC)cc2)C(C(=O)OC)=C1C	2	·	·	·	·	·	·	·	·
CC(C)(C)C1CCc2onc(C(=O)Nc3cccnc3)c2C1 (stereo not drawn)	5	10*	0.84	1.1	0.8	·	19704*	1720	3908*
CC(=O)C(C)Oc1cc2oc(=O)cc(-c3ccccc3)c2cc1Cl (stereo not drawn)	10	·	·	·	·	·	·	·	·
Cc1cccc(Cn2c(=O)c3c(nc4n3CCCN4Cc3ccccc3)n(C)c2=O)c1	4	0.63	3*	1.3	0.9	4	·	·	·
CC(=O)c1ccc2c(c1)C1C=CCC1C(c1ccc([N+](=O)[O-])cc1)N2 (stereo not drawn)	10	·	·	·	·	·	·	·	·
COc1cc2c(cc1OC)-c1cc(NC3CCCC3)nc(=O)n1CC2	11	8.5*	0.65	1.4	0.9	-5	14200*	1764	6808*
COc1ccc(C2=CC(c3ccc(OC)c(OC)c3)n3nnnc3N2)c(OC)c1 (stereo not drawn)	6	9.3*	0.48	1.6	0.9	4	15796*	2008	12912*
CN(C)C(=O)CSC1c2ccccc2C(=O)N1c1ccccc1 (stereo not drawn)	·	·	0.6	0.9	·	·	·	·	·
COC(=O)c1oc2ccc(Br)cc2c1-n1cccc1	3	8.3*	0.013	1	0.9	8	6260*	1564	3084*
COCCCNC(=O)CN(Cc1ccc(Cl)cc1)S(C)(=O)=O	6	9.2*	-0.87	1.4	1	5	5504	1488	2592
O=c1[nH]c(SCc2ccccc2)nc2ccccc12	10	·	·	·	·	·	·	·	·
CCCOC(=O)c1c(-c2cc(C)ccc2C)csc1N	4	·	·	·	·	·	·	·	·
COc1cccc(NC(=O)CSc2nc3ccc(OC)cc3[nH]2)c1	4	·	·	·	·	·	·	·	·
CCCN(CCC)C(=O)Cn1c(=O)n(CCCCC(=O)NC2CCCC2)c(=O)c2ccccc21	8	-0.23	-0.69	1.2	1	1	·	·	·
CCOc1cc(/C=N/n2cnnc2)cc(Cl)c1OCCOc1cc(C)ccc1C(C)C	0	·	·	·	·	·	·	·	·
C=CCc1c(C)nc(SC)nc1Nc1ccc(C(C)=O)cc1	6	4.1*	1.3	1.6	0.9	9	10112*	1672	6408*
COC(=O)CSc1nc(NCC(C)C)nc(N2CCOCC2)n1	7	0.44	-0.36	1.1	0.9	9	·	·	·
SMILES	HePTP inhibitor	D1 allo mod	DAT uptake mod	PLAP activator	TNAP act mid DEA	Calb biofilm kill	D1 PAM confirm	D1 ag no DA	Isoprot counter
CC1(C)CC(=O)C(CC(=O)Nc2cccc3ccccc23)=C(O)C1	-19	·	·	·	·	·	·	·	·
C=CCNc1nc(NCC)nc(N2CCOCC2)n1	·	·	0.032	0.9	·	5	·	·	·
Cc1nc(NCCc2ccc(S(N)(=O)=O)cc2)c2c3c(sc2n1)CCC3	·	·	0.72	0.9	·	·	·	·	·
COc1ccc2c(c1)OCC/C2=N\OC(=O)c1cccc(Br)c1	-19	·	·	·	·	·	·	·	·
CCn1ncc2c1C(=O)NC1c3ccccc3C(=O)N21 (stereo not drawn)	7	17*	-0.72	1.1	0.9	2	21460*	·	3692*
Cc1cc(NS(=O)(=O)c2ccc(NC(=O)C(Cl)(Cl)Cl)cc2)nc(C)n1	6	·	·	·	·	·	·	·	·
COc1cccc(/C=N/n2c(SC)nnc2-c2ccccc2)c1OC	0	6*	-0.046	1.4	1	-3	8100*	1656	4984*
COC(=O)c1cc(-c2ccc(OC)c(OC)c2)n[nH]1	3	7*	-0.46	1.8	0.8	5	·	·	·
COC(=O)c1sc2ccccc2c1N	4	2.8	-0.13	1.1	0.9	-2	·	·	·
COc1ccc(CCN2CCCn3c2nc2c3c(=O)n(Cc3ccccc3F)c(=O)n2C)cc1OC	4	6.3*	0.74	1.3	1	2	17816*	1740	3112
Cc1ccc(NC2c3ncccc3C(=O)N2Cc2ccc(F)cc2)cc1 (stereo not drawn)	4	7.5*	0.25	1.1	0.9	0	10592*	·	3100*
O=C(N/N=C/c1ccccn1)C1CC1	·	·	-2.2	1.6	·	·	·	·	·
Cc1cc(C(=O)N/N=C/c2c(F)cccc2Cl)n[nH]1	2	·	·	·	·	·	·	·	·
Cc1ccc(C)n1-c1sc2c(c1C#N)CCCC2	·	·	1.5	·	·	6	·	·	·
COc1cc(C)nc(NCc2ccccc2)n1	5	0.0077	-1	1	0.9	-2	·	·	·
Cc1cc(C(=O)Nc2ccc(S(=O)(=O)Nc3nccs3)cc2)c(C)o1	7	8.4*	-0.48	1.6	0.9	11	16172*	1476	3752*
COc1ccc(NC2=CC(=O)CC(c3ccco3)C2)c(OC)c1 (stereo not drawn)	3	·	·	·	·	·	·	·	·
N#Cc1c(-c2cccs2)cc(-c2ccccn2)nc1N	11	5.6*	0.11	1	0.8	8	10756*	1560	3144*
COc1ccc(CCNC(=O)CSc2nc3ccccc3s2)cc1OC	-3	·	·	·	·	·	·	·	·
Clc1ccc2nc(N3CCNCC3)nc(-c3ccccc3)c2c1	10	·	1.7	1.5	0.8	1	·	·	·
c1coc(CNc2ncnc3sc4c(c23)CCCCC4)c1	9	11*	0.75	1.6	0.9	-4	11680*	1516	3388*
COc1cccc(CN2CCN(C3CCN(Cc4ccccc4)CC3)CC2)c1OC	2	·	·	·	·	·	·	·	·
Cc1cc(C)nc(SCc2nc(N)nc(-c3ccccc3O)n2)n1	10	13*	-0.091	1.3	0.8	3	17172*	1668	4624*
O=C(N/N=C/c1ccc(F)cc1)c1cc(C2CC2)[nH]n1	-9	·	·	·	·	·	·	·	·
